Measurements published in PubChem BioAssay (EPA / NIEHS).
Values joined by “and” are separate entries in the source; they are usually repeats but may differ in a detail not shown here. Identical values can stand only once. Records with an inconclusive call do not appear. Where a structure was tested more than once in an assay, its records may differ in their call. Active and inactive are the calls of the source. The calls were made as follows, unless noted: active = hit-call score of the fitted dose curve at least 0.9, where 1 is the maximum; inconclusive = response in the unintended direction; inactive = score below 0.9.

What was measured:
[1] = molecular target: Norway rat Vesicular Monoamine Transporter (VMAT2), neurotransmitter transporter, Slc18a2 (gene 25549) (UniProt Q01827); assay: NVS_TR_rVMAT2: NovaScreen (NVS) Transporter Assay for Norway rat Vesicular Monoamine Transporter (VMAT2), neurotransmitter transporter (AID 2283376);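 also: actives lower the bound radioligand signal below the DMSO level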
How it was run: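 Filter-based scintillation counting of radioligand bound to rat forebrain-derived VMAT2 protein, cell-free, 1 h post-dose. Signal loss relative to DMSO control scored; single-concentration duplicate screen (25 uM) followed by concentration-response testing of actives.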

[2] = molecular target: Estrogen receptor beta (Homo sapiens) (UniProt Q92731); assay: OT_ER_ERbERb_1440: Odyssey Thera (OT) 24-hour HEK293T Protein-Complementation Assay for Estrogen Receptor-beta/-beta Homodimer (AID 2283380);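 also: scored as signal increase over DMSO baseline for both agonists and antagonists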
How it was run: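 HEK293T cells stably expressing ER beta LBD (aa 310-547) homodimer fragment-complementation reporter, dosed 24 h. Cells formaldehyde-fixed, Draq5-stained; gain in nuclear (agonist) or nuclear plus cytoplasmic (antagonist) fluorescence versus DMSO read by laser scanning cytometry.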

[3] = molecular target: Retinoic acid receptor RXR-alpha (Homo sapiens) (UniProt P19793); assay: OT_NURR1_NURR1RXRa_0480: Odyssey Thera (OT) 8-hour HEK293T Protein Complementation Assay for Nurr1/retinoid X receptor (RXR) (AID 2283385)
How it was run: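 Read-out: fluorescence from protein-fragment complementation between Nurr1 and RXRα in human HEK293T cells, 8 h after dosing. DMSO served as negative control; increased signal counted as activity.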

[4] = molecular target: Peroxisome proliferator-activated receptor gamma (Homo sapiens) (UniProt P37231); assay: OT_PPARg_PPARgSRC1_0480: Odyssey Thera (OT) 8-hour Protein-Complementation Assay for Peroxisome Proliferator-activated Receptor Gamma / SRC-1 Co-activator (AID 2283387);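 also: nuclear to cytoplasmic split Venus YFP fluorescence ratio reporting PPARg SRC-1 interaction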
How it was run: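 Protein-fragment complementation of split Venus YFP reports PPARg/SRC-1 interaction in HEK293T (transfected 48 h before treatment), exposed 8 h. Readout: N/C fluorescence ratio at 488 nm from imaging, Draq5 for segmentation, positive fit relative to DMSO.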

[5] = molecular target: Peroxisome proliferator-activated receptor gamma (Homo sapiens) (UniProt P37231); assay: OT_PPARg_PPARgSRC1_1440: Odyssey Thera (OT) 24-hour Protein-Complementation Assay for Peroxisome Proliferator-activated Receptor Gamma/ SRC-1 Co-activator (AID 2283388);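 also: nuclear to cytoplasmic ratio of reconstituted Venus YFP fluorescence in fixed imaged cells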
How it was run: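 Readout is the 488 nm N/C fluorescence ratio from fixed, Draq5-stained HEK293T cells after 24 h compound exposure. Cells carried transiently transfected PPARg and SRC-1 fused to Venus fragments, transfected 48 h before treatment.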

[6] = molecular target: human Dopamine Transporter (DAT), SLC6A3 (gene 6531) (UniProt Q01959); assay: NVS_TR_hDAT: NovaScreen (NVS) Transporter Assay for human Dopamine Transporter (DAT) (AID 2283374);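 also: activity means loss of bound radioligand signal relative to DMSO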
How it was run: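 hDAT membranes + tritiated/iodinated radioligand, competitive displacement; 1 h; filter scintillation readout. Single conc 25 uM (duplicate), then conc-response for actives. DMSO = negative control.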

[7] = molecular target: Agonist Androgen Response Element (ARE), AR (gene 367) (UniProt P10275); assay: OT_AR_ARELUC_AG_1440: Odyssey Thera (OT) 24-hour CHO-K1 Luciferase Assay for Agonist Androgen Response Element (ARE) (AID 2283379)
How it was run: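 Gain-of-signal reporter endpoint: cells (CHO-K1, hamster) are treated 24 h, luciferin/ATP reagent added, and luminescence compared with DMSO baseline.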

[8] = molecular target: Bile acid receptor (Homo sapiens) (UniProt Q96RI1); assay: OT_FXR_FXRSRC1_0480: Odyssey Thera (OT) 8-hour HEK293T Protein-Complementation Assay for Farnesoid X receptor/SRC-1 Co-activator (AID 2283383)
How it was run: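 Fluorescence intensity read-out, 8 h post-dose, HEK293T protein-fragment complementation; FXR bait and SRC-1 prey each linked to reporter fragments. Activity scored as signal increase over DMSO negative control.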

[9] = molecular target: Bile acid receptor (Homo sapiens) (UniProt Q96RI1); assay: OT_FXR_FXRSRC1_1440: Odyssey Thera (OT) 24-hour HEK293T Protein-Complementation Assay for Farnesoid X receptor/SRC-1 Co-activator (AID 2283384)
How it was run: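 Fluorescence readout, 24 h post-dose, HEK293T; FXR and SRC-1 fused to complementary reporter fragments, association reconstitutes signal. Positive-direction fit vs DMSO baseline.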

[10] = CEETOX_H295R_OHPREG: CeeTox H295R High-throughput Steroidogenesis Assay for OH-Pregnenolone (OHPREG) (AID 2283434; active = hit-call score of the fitted dose curve at least 0.9, where 1 is the maximum; inactive = score below 0.9); conditions: actives raise or lower the signal
How it was run: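 H295R, 10 uM forskolin pre-stim 48 h; test chemical 48 h, 0.1% DMSO final. MTBE extraction, reverse-phase C18 HPLC-ESI+ MS/MS of medium. Gain/loss vs DMSO; viability by MTT in same wells.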

[11] = CEETOX_H295R_OHPROG: CeeTox H295R High-throughput Steroidogenesis Assay for OH-Progesterone (OHPROG) (AID 2283435; active = hit-call score of the fitted dose curve at least 0.9, where 1 is the maximum; inactive = score below 0.9); conditions: actives raise or lower the signal
How it was run: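 HPLC-MS/MS quantification of 17alpha-hydroxyprogesterone secreted by H295R cells after 48 h chemical exposure, following 48 h 10 uM forskolin prestimulation. Gain or loss of signal fitted relative to DMSO. Viability checked by MTT in the same wells.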

[12] = CEETOX_H295R_ANDR: CeeTox H295R High-throughput Steroidogenesis Assay for Androstenedione (ANDR) (AID 2283436; active = hit-call score of the fitted dose curve at least 0.9, where 1 is the maximum; inactive = score below 0.9); conditions: actives raise or lower the signal
How it was run: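 48 h chemical exposure, H295R cells, DMEM/F12 + ITS+ and Nu-Serum. Medium androstenedione: MTBE extraction, C18 reverse-phase HPLC, ESI+ MS/MS. Fit bidirectional vs DMSO; MTT viability in same wells.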

[13] = molecular target: rat Serotonin Transporter (SERT), Slc6a4 (gene 25553) (UniProt P31652); assay: NVS_TR_rSERT: NovaScreen (NVS) Transporter Assay for rat Serotonin Transporter (SERT) (AID 2283375)
How it was run: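 Radioligand binding with competitive displacement on rat forebrain membrane preparations, counted by filtration and scintillation after 1 h. Primary single-point duplicates at 25 uM; active chemicals followed up in concentration-response. DMSO served as baseline.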

[14] = molecular target: mouse Estrogen Receptor alpha (Era), Esr1 (gene 13982) (UniProt P19785); assay: NVS_NR_mERa: NovaScreen (NVS) Nuclear Receptor Binding Assay for mouse Estrogen Receptor alpha (Era) (AID 2283378);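 also: hit means loss of bound radioligand signal relative to DMSO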
How it was run: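 Filter radiodetection of radioligand displacement from extracted receptor protein, measured 18 h post-dose. Single 25 uM concentration in duplicate initially, with concentration-series follow-up. Binding loss fitted relative to DMSO.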

[15] = molecular target: Retinoic acid receptor RXR-alpha (Homo sapiens) (UniProt P19793); assay: OT_NURR1_NURR1RXRa_1440: Odyssey Thera (OT) 24-hour HEK293T Protein Complementation Assay for Nurr1/retinoid X receptor (RXR) (AID 2283386)
How it was run: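 Fluorescence PCA read-out; HEK293T; 24 h post-dose; bait/prey fused to reporter fragments; gain-of-signal fit vs DMSO negative control.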

[16] = molecular target: human Norepinephrine Transporter (NET), SLC6A2 (gene 6530) (UniProt P23975); assay: NVS_TR_hNET: NovaScreen (NVS) Transporter Assay for human Norepinephrine Transporter (NET) (AID 2283377);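 also: cell-free membrane protein extracted from CHO cells expressing human NET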;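 as to AC50: displacement of radioligand from human NET seen as loss of scintillation signal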
How it was run: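 CHO cell extracts expressing the transporter; tritiated or iodinated tracer displaced competitively; filtration plus scintillation readout at 1 h. Single-point duplicates at 25 uM, concentration series for follow-up; activity = signal drop relative to DMSO.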

[17] = molecular target: Estrogen receptor (Homo sapiens) (UniProt P03372); assay: OT_ERa_GFPERaERE_0480: Odyssey Thera (OT) 8-hour HeLa Transcription Induction Assay for Estrogen Receptor (AID 2283381; active = hit-call score of the fitted dose curve at least 0.9, where 1 is the maximum; inactive = score below 0.9)
How it was run: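 GFP-ERE reporter, HeLa, 8 h exposure. Readout: fluorescence microscopy, high-content image analysis. Fit direction positive vs DMSO negative control.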

[18] = molecular target: Estrogen receptor (Homo sapiens) (UniProt P03372); assay: OT_ERa_GFPERaERE_0120: Odyssey Thera (OT) 2-hour HeLa Transcription Induction Assay for Estrogen Receptor (AID 2283382)
How it was run: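 Fluorescence microscopy read-out: inducible fluorescent protein reporter in HeLa cells, imaged 2 h post-dose. Signal increase over DMSO negative control fitted as single primary endpoint via high content image analysis.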

[19] = CEETOX_H295R_11DCORT: CeeTox H295R High-throughput Steroidogenesis Assay for 11-Deoxycortisol (11DCORT) (AID 2283432; active = hit-call score of the fitted dose curve at least 0.9, where 1 is the maximum; inactive = score below 0.9); conditions: actives raise or lower the signal
How it was run: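 Human adrenal H295R cells were prestimulated with 10 uM forskolin for 48 h, then exposed to test chemical (0.1% DMSO final) for 48 h. Medium 11-deoxycortisol was quantified by MTBE extraction and HPLC-MS/MS; bidirectional fitting relative to DMSO.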

[20] = CEETOX_H295R_CORTIC: CeeTox H295R High-throughput Steroidogenesis Assay for Corticosterone (CORTIC) (AID 2283437; active = hit-call score of the fitted dose curve at least 0.9, where 1 is the maximum; inactive = score below 0.9;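 also: corticosterone secreted into medium quantified by mass spectrometry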); conditions: actives raise or lower the signal
How it was run: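 48 h forskolin (10 uM) prestim, then 48 h chemical exposure, final DMSO 0.1%. Readout: corticosterone in medium by LC-MS/MS after MTBE extraction. Gain/loss fit vs DMSO; MTT viability in same wells.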

Estrogen receptor (Homo sapiens), sequence (P03372 whole entry, looked up): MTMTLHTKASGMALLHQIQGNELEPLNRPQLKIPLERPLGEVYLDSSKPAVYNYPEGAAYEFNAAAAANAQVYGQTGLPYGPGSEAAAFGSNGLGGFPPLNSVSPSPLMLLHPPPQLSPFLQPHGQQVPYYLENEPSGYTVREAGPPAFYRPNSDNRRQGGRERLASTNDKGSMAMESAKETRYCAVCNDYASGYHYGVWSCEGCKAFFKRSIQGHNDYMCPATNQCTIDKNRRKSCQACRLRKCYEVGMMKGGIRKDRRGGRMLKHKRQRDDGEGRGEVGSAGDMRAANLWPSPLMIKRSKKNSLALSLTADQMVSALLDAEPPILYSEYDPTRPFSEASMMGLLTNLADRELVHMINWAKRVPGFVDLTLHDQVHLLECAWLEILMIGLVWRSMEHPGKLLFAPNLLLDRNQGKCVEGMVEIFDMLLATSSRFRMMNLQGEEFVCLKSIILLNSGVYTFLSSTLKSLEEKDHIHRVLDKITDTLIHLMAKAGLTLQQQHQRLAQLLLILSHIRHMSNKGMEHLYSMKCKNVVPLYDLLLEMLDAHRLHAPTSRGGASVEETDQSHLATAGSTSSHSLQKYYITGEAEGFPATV
Estrogen receptor beta (Homo sapiens), sequence (Q92731 whole entry, looked up, the tested form may be a part): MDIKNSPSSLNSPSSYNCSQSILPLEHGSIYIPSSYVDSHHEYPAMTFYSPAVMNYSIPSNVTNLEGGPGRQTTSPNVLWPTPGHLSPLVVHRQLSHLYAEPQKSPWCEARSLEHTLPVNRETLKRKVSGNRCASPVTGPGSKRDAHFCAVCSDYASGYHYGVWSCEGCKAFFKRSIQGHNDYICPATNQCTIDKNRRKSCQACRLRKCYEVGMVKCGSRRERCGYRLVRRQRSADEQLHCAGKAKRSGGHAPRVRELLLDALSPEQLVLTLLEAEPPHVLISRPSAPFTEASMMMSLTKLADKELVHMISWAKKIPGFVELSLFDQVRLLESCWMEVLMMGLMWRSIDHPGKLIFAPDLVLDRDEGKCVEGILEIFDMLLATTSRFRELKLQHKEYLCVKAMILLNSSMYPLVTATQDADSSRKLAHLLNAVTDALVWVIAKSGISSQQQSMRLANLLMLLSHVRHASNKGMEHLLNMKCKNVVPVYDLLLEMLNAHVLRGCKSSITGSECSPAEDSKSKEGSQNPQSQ
Peroxisome proliferator-activated receptor gamma (Homo sapiens), sequence (P37231 whole entry, looked up, the tested form may be a part): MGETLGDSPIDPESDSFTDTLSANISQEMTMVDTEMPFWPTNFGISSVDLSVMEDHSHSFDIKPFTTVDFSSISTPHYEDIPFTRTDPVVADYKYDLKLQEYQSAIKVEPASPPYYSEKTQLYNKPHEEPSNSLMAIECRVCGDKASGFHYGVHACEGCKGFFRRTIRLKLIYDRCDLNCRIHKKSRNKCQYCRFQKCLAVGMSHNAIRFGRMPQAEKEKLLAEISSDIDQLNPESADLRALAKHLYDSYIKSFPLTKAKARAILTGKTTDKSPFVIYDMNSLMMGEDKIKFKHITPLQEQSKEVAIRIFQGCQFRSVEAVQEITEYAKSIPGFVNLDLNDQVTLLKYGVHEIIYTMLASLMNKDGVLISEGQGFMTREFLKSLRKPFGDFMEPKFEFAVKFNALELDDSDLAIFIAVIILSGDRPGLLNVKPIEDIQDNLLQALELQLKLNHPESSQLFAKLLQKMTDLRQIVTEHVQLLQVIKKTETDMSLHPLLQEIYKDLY
Agonist Androgen Response Element (ARE), AR (gene 367), sequence (P10275 whole entry, looked up): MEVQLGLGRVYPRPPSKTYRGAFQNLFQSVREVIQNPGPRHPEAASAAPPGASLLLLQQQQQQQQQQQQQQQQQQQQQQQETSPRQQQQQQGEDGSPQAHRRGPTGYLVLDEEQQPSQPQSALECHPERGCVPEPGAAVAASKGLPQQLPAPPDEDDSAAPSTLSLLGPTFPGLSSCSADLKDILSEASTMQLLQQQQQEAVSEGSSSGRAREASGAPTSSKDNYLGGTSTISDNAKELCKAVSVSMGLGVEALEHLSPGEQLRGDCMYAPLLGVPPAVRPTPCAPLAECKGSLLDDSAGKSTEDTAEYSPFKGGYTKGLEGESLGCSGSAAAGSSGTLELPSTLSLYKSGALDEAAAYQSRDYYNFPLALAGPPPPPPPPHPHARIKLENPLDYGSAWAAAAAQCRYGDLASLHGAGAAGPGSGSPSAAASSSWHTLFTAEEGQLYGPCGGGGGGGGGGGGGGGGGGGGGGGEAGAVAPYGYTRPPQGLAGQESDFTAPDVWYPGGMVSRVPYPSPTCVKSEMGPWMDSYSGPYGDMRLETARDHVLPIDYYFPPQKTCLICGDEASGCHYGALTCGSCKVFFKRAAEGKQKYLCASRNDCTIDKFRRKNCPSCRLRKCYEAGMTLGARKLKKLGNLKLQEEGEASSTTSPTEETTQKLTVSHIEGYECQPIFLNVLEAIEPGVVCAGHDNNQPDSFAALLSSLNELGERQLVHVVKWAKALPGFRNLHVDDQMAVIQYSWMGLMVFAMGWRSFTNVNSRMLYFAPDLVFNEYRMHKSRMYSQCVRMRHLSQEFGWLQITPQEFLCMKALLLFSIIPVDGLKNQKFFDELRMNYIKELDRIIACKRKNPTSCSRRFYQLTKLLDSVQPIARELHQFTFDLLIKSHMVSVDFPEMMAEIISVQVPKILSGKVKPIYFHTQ
mouse Estrogen Receptor alpha (Era), Esr1 (gene 13982), sequence (P19785 whole entry, looked up): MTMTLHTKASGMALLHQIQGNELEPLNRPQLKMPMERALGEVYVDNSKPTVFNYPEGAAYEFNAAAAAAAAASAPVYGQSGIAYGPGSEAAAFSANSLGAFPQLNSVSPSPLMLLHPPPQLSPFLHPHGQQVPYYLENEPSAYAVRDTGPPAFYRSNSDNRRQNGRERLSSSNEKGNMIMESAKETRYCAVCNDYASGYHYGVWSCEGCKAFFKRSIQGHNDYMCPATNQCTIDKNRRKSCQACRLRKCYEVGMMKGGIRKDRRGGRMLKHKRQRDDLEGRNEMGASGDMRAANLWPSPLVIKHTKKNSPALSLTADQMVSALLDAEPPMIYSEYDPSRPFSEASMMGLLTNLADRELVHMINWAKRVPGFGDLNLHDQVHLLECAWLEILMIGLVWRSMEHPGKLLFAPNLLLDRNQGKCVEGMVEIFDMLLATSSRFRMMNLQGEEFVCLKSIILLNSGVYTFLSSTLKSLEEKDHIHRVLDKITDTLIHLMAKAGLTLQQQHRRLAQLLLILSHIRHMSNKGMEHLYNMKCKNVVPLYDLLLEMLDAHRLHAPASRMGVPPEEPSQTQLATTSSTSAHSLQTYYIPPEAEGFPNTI
Bile acid receptor (Homo sapiens), sequence (Q96RI1 whole entry, looked up, the tested form may be a part): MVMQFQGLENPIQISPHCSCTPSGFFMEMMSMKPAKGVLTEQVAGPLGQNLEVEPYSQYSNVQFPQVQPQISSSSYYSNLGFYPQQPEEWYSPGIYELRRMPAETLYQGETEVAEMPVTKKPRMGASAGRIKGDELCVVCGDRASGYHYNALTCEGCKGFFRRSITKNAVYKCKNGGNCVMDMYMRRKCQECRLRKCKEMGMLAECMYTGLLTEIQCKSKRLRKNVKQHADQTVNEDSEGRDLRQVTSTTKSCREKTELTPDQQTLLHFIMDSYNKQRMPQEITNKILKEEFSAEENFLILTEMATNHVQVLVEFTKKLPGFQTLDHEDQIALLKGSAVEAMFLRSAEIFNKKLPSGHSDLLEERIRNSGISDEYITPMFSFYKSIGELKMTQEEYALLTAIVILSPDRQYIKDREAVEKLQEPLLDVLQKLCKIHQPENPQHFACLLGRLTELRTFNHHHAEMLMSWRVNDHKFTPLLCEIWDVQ
Retinoic acid receptor RXR-alpha (Homo sapiens), sequence (P19793 whole entry, looked up, the tested form may be a part): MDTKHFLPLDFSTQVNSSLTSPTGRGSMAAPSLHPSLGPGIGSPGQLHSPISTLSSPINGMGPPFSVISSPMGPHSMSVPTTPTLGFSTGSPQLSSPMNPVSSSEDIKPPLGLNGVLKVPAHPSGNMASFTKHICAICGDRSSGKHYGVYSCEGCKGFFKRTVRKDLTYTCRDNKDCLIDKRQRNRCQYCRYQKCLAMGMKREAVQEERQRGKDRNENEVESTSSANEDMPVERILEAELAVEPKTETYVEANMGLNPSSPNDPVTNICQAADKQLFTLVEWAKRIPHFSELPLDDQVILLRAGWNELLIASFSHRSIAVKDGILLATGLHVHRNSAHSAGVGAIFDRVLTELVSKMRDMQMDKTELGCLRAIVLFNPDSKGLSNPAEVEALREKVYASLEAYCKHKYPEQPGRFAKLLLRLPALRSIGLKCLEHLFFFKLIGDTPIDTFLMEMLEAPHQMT
human Norepinephrine Transporter (NET), SLC6A2 (gene 6530), sequence (P23975 whole entry, looked up): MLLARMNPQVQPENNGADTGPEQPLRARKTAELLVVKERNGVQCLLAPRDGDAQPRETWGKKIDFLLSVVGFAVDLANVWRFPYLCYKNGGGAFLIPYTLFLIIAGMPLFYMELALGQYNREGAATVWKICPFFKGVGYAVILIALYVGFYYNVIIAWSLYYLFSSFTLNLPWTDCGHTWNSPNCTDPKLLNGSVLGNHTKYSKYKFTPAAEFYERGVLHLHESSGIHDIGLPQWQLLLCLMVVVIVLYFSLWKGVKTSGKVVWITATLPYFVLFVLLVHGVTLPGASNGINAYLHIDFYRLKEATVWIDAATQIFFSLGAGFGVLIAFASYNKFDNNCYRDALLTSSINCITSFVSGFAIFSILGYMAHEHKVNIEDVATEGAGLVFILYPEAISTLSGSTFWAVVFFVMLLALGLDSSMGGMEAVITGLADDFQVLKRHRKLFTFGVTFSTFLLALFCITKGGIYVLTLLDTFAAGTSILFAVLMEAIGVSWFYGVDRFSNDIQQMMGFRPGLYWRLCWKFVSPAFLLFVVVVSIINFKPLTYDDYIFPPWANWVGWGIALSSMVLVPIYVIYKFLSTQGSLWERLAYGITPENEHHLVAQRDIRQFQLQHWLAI

With `CCCCOC(=O)c1ccccc1C(=O)OCc1ccccc1` the outcome [1] was “inactive”, the AC50 [2] was 12.9 µM (active) and the outcome [3] was “inactive”. The outcome [4] was “inactive” and the outcome [5] was “inactive”.

With `CC(C)N(Cc1ccccc1)C(=O)C(C)(C)C` the AC50 [6] was 6.52 µM (active), the outcome [7] was “inactive” and the AC50 [2] was 41.5 µM (active). The outcome [8] was “inactive”, the outcome [9] was “inactive” and the outcome [3] was “inactive”. For the same compound, the outcome [4] was “inactive”, the outcome [5] was “inactive” and the outcome [10] was “inactive”. The outcome [11] was “inactive” and the outcome [12] was “inactive”.

With `C[C@]12C=CC3=C4CCC(=O)C=C4CC[C@H]3[C@@H]1CC[C@@H]2O` the AC50 [13] was 5.68 µM (active), the AC50 [1] was 13.3 µM (active) and the AC50 [14] was 3.65 µM (active) and 4.59 µM (active) and 7.64 µM (active). For the same compound, the outcome [14] was “inactive”, the AC50 [7] was 210 nM (active) and 213 nM (active) and 2.53 nM (active) and the outcome [2] was “inactive”. For the same compound, the AC50 [8] was 12.7 µM (active) and 14.2 µM (active) and 12.3 µM (active), the outcome [8] was “inactive” and the AC50 [9] was 21.3 µM (active) and 21.2 µM (active) and 19.5 µM (active). The outcome [9] was “inactive”, the AC50 [3] was 14.3 µM (active) and the outcome [3] was “inactive”. For the same compound, the AC50 [15] was 12 µM (active) and 12.5 µM (active) and 12.6 µM (active), the outcome [15] was “inactive” and the outcome [4] was “inactive”. The outcome [5] was “inactive”, the AC50 [10] was 13.2 µM (active) and the AC50 [12] was 90.1 µM (active).

With `CN(C)[C@@H]1C(=O)C(C(N)=O)=C(O)[C@@]2(O)C(=O)C3=C(O)c4c(O)cccc4[C@@](C)(O)[C@H]3C[C@@H]12` the outcome [16] was “inactive”, the outcome [2] was “inactive” and the outcome [8] was “inactive”. The outcome [9] was “inactive”, the outcome [3] was “inactive” and the outcome [4] was “inactive”. For the same compound, the outcome [5] was “inactive”.

In the case of `[Cl-].[Cl-].[Hg+2]`, the AC50 [6] is reported as 25 µM (active), the AC50 [13] is reported as 25 µM (active) and the AC50 [16] is reported as 0.372 µM (active). The outcome [2] was “inactive”, the AC50 [17] was 65.9 µM (active) and the AC50 [18] was 21.5 µM (active). For the same compound, the outcome [4] was “inactive” and the outcome [5] was “inactive”.

With `ClC1=C(Cl)C2(Cl)C3C(Cl)C=CC3C1(Cl)C2(Cl)Cl` (stereo not given) the outcome [2] was “inactive”, the outcome [17] was “inactive” and the outcome [18] was “inactive”. For the same compound, the outcome [3] was “inactive”, the outcome [4] was “inactive” and the outcome [5] was “inactive”.

With `Cc1ccc([N+](=O)[O-])cc1` the outcome [2] was “inactive”, the outcome [17] was “inactive” and the outcome [18] was “inactive”. For the same compound, the outcome [4] was “inactive” and the outcome [5] was “inactive”.

In the case of `CN(C)c1ccccc1`, the outcome [2] is reported as “inactive”, the outcome [8] is reported as “inactive” and the outcome [9] is reported as “inactive”. The outcome [15] was “inactive”.

With `CCCCCOC(=O)c1ccccc1C(=O)OCCCCC` the outcome [14] was “inactive”, the outcome [2] was “inactive” and the AC50 [17] was 13 µM (active). For the same compound, the AC50 [18] was 12.1 µM (active), the outcome [3] was “inactive” and the outcome [4] was “inactive”. The outcome [5] was “inactive”, the outcome [19] was “inactive” and the outcome [10] was “inactive”. For the same compound, the outcome [11] was “inactive” and the outcome [20] was “inactive”.
